GLP-1R inv ag = inverse agonists of human GLP-1 receptor; P43220; HEK293 GLP-1R CRE-luciferase, luminescence, 24 h; GLP-1R form is constitutively active; Potency, µM (highest dose often 38.3 µM), without a hit: at the highest dose activity change, negative = inhibition, usual class: inhibitors; hit rate 1.6% among 410,000; AID 624417; also: potency is read from the fitted curve at half-maximal effect; % is scaled to controls: 0 for no effect and ±100 for the full control effect; nearly all actives have a fitted effect of over 55% in size
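HEK293 cells stably co-expressing a cAMP-responsive luciferase reporter and constitutively active GLP-1R were seeded, incubated 12 h, then exposed to compounds for 24 h at 37 C. Luminescence was read 12 min after detection reagent; inverse agonists lower signal.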
ClpP mod = qHTS Assay for Activators of ClpP. purified B. subtilis ClpP, FRET peptide cleavage, 20 min. Potency, µM (doses to about 57.5 µM), inactives show top-dose activity change, negative = active. hit rate 1.9% among 340,000; active = well fitted falling curve with a large enough effect; inconclusive = small, poorly fitted or top-dose-only effect; inactive = no such curve, though single readings can be large or run the other way; also: potency is read from the fitted curve at half-maximal effect; the source files actives as falling curves though it sought activators and does not explain the sign; nearly all actives have a fitted effect of over 65% in size
Target sequence (P80244 whole entry, looked up): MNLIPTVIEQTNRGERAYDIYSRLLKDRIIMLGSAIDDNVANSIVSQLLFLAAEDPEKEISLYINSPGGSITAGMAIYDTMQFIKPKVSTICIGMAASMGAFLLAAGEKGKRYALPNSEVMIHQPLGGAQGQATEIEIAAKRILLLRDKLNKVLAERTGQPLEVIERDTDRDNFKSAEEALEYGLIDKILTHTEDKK
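Purified B. subtilis ClpP, 10 microg/mL final in Tris/HCl pH8 with KCl, BSA, glycerol and Tween-20, cleaved an Abz/nitrotyrosine-quenched decapeptide. Fluorescence (ex 320, em 430) was read at 0 and 20 min at room temperature. Delta was normalized to 5.8 microM ADEP and DMSO/no-enzyme controls.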
HEK293 tox = cytotoxicity in counter-screen for GLP-1R inverse agonists. hit rate 0.13% among 410,000. Potency, µM (titrated, usually from 38.3 µM), for inactives: at the highest dose activity change, negative = inhibition, most hits filed as inhibitors. AID 624418. HEK293 cAMP-luciferase reporter cells, luminescence, 24 h;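 also: loss of luciferase light is scored as toxicity; potency is read from the fitted curve at half-maximal effect; % is scaled to controls: 0 for no effect and ±100 for the full control effect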
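Cells in DMEM/10% Nu serum/1% pen-strep, 1536-well format. Pre-incubated 12 h, dosed with 23 nL compound, incubated a further 24 h. Luciferase detection, 12 min at room temp, luminescence.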
DRD3 antagonist = blocks the human D3 dopamine receptor | P35462 | D3R cells, DiscoveRx beta-arrestin luminescence, antagonist mode; hits give low values | max response, negative = inhibition, % | hit rate 2.5% among 360,000; in the data active = max response below about -50%; inconclusive = no clear call, values can overlap the other calls; also: % is scaled to controls: 0 for no effect and ±100 for the full control effect
Target sequence (P35462 whole entry, looked up): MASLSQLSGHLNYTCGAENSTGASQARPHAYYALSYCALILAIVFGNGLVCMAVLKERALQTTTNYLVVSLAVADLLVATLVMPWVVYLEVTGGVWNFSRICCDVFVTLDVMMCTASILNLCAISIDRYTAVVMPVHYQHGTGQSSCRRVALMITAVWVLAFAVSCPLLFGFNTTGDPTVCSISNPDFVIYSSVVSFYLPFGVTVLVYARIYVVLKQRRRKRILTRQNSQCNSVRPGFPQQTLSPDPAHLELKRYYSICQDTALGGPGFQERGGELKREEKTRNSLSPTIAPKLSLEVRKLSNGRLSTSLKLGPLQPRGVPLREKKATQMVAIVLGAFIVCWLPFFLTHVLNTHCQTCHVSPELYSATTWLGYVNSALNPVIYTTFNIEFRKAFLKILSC
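Cells plated overnight at 1500 cells/well, then exposed to library compounds with dopamine controls for 90 minutes at 37 degrees C. DiscoveRx reagent added for 30–60 minutes at room temperature; luminescence read, quantitative HTS format.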
GLP-1R agonist = agonists of human GLP-1 receptor. P43220. HEK293 GLP-1R CRE-luciferase, luminescence, 4-6 h; cells express a hypersensitive GLP-1R form. Potency, µM (series often up to 45.6 µM), for the others: at the highest dose activation, most hits filed as activators. hit rate 0.007% among 380,000; also: potency is read from the fitted curve at half-maximal effect; % of control where 0% means no effect
D3 ag = agonists of human D3 dopamine receptor; hit rate 0.58% among 410,000; P35462; D3R DiscoveRx beta-arrestin cells, luminescence, 90 min; max activation, %; in the data active = max activation above about 30%; also: 0% is about no effect
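Cells at 1500/well, incubated overnight, then treated with pinned compounds (dopamine as control) for 90 min at 37 degrees C. DiscoveRx reagent added for 30 - 60 minutes at room temperature; luminescence read.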
Active calls of the source: *; ? = inconclusive; · = no result given; [ ] = dose if it differs, or a comment. Most compounds without a hit are left out; they make up all but 5.7% or so of the library. Unless noted, calls follow the shape of the dose curve; as a rule, active = well fitted curve in the direction sought with a large enough effect; inconclusive = small, poorly fitted or top-dose-only effect, or another doubt; inactive = no such curve, though single readings can be large; an effect the other way counts as inactive or inconclusive.

SMILES | GLP-1R inv ag | ClpP mod | HEK293 tox | DRD3 antagonist | GLP-1R agonist | D3 ag
O=S(=O)(Nc1cccc2ccccc12)N1CCCC1 | ? | 28µM* | 3% | -18 | 11% | -6
O=C(c1cccs1)N1CCN(C(=O)c2cn(-c3ccccc3)nc2-c2ccccc2)CC1 | 10µM* | -7% | 0% | 19 | -3% | -9
CC1CN(C)C(C)CC1OC(=O)C(c1ccccc1)c1ccccc1 (stereo unspecified) | ? | 1% | -10% | -5 | 5% | -16
COC(=O)C(NC(C)=O)(Nc1cc(C)ccn1)C(F)(F)F (stereo unspecified) | 0% | · | -5% | 14 | 7% | -1
COCc1cc(C)nc(N2CCNCC2)c1C#N | 8% | 16µM* | 1% | -56* | -5% | -7
O=C(NCCc1ccccc1)C1CCCN1C(=O)Nc1cccc(Cl)c1 (stereo unspecified) | 11% | 0% | 4% | -73* | 17% | -4
Cc1ccc(/C=C/c2ccc(=O)n(Cc3ccccc3Cl)n2)cc1 | 10% | 28µM* | 4% | 0 | -8% | 1
CC(C)(C)c1cc(C(=O)Nc2ccc(F)cc2)n(Cc2ccc(F)cc2)n1 | 2.8µM* | -1% | ? | 109 | -5% | 19
CC(C)(C)NC(=O)COC(=O)CNC(=O)C1CCCCC1 | · | 3% | · | · | · | ·
CCOC(=O)c1c(CN2CCN(C)CC2)n(-c2ccccc2)c2cc(Br)c(O)cc12 | ? | 2% | 13% | -64* | 4% | -18
C/C(=N\NC(=O)c1ccc(O)cc1)c1ccc(NC(=O)Cc2ccccc2)cc1 | ? | -2% | ? | -11 | 3% | 1
Cc1ccccc1NC(=O)Nc1ccc(C(F)(F)F)cc1 | 4.5µM* | · | -14% | -12 | 6% | 1
CCn1c(C(=O)NCc2cccc(Br)c2)cc2oc3ccccc3c21 | ? | 4% | 1% | · | · | -10
COc1cc2nc(N3CCCN(C)CC3)nc(NC3CCNCC3)c2cc1OC | · | 4% | · | · | · | ·
c1ccc(C[C@H]2CNCCN2CCc2cccc3ccccc23)cc1 | 11µM* | -2% | -23% | 1 | 6% | -10
CCOC(=O)c1ccc(NC(=O)CCc2c(C)nc3c(c(C)nn3C(C)(C)C)c2C)cc1 | 7.9µM* | ? | -22% | · | -6% | 21
COc1ccc(NC2=Nc3ccccc3CC2)cc1 | -21% | 0% | -1% | -56* | 0% | -34
O=C(CNC(=O)C1CCCCC1)OCC(=O)c1ccc2c(c1)CCC2 | · | 0% | · | · | · | ·
COc1ccc(C(CCN2CCOCC2)c2c(OC)cc(OC)c3c(-c4ccccc4)cc(=O)oc23)cc1 (stereo unspecified) | ? | ? | -29% | 9 | 15% | -44
COc1ccccc1N1CCN(CC(O)COc2ccc3c(c2)CCC3)CC1 (stereo unspecified) | ? | -6% | 0% | -67* | 2% | -5
Cc1ccc(S(=O)(=O)N(C)c2ccc(C(=O)NCC(c3ccco3)N(C)C)cc2)cc1 (stereo unspecified) | 7.1µM* | 0% | -16% | -27 | -3% | -18
CO[C@H]1C=CO[C@@]2(C)Oc3c(C)c(O)c4c(O)c(c(/C=N/N5CCN(C6CCCC6)CC5)c(O)c4c3C2=O)NC(=O)/C(C)=C\C=C[C@H](C)[C@H](O)[C@@H](C)[C@@H](O)[C@@H](C)[C@H](OC(C)=O)[C@@H]1C | · | · | · | · | · | -5
COc1cc(OC)c(NS(=O)(=O)c2cc3c(cc2C)N(C(C)=O)CCO3)cc1Cl | -3% | 1% | 14% | · | · | -7
CN(C(=S)NC(=O)c1ccccc1Br)C1CCCCC1 | 10µM* | -2% | ? | -27 | 3% | -16
O=C(Nc1ccccc1)c1[nH]ncc1[N+](=O)[O-] | 6% | 1% | 1% | -63* | -7% | 2
SMILES | GLP-1R inv ag | ClpP mod | HEK293 tox | DRD3 antagonist | GLP-1R agonist | D3 ag
CC1=CC(C)[C@H](/C=N/n2c(=O)[nH]c3c([nH]c4ccc(Br)cc43)c2=O)C(C)C1 (stereo partly specified) | 8% | 1% | 0% | -67* | 1% | 4
Cc1ccc(NC(=S)N2CCN(Cc3ccccc3)CC2)cc1 | ? | · | ? | 0 | 14% | 3
CCc1nc2c(OCC=C(C)C)cccn2c1N(C)C(=O)c1ccc(OC)cc1 | ? | 0% | -17% | -61* | -8% | 2
Cc1ccc2occ(-c3cc(-c4ccccc4)nc4c3COc3ccccc3-4)c(=O)c2c1 | 4% | -4% | -8% | · | 1% | 3
CC(C)(C)OC(=O)N1CCCC(C(=O)Nc2ccc(C(=O)NC3CC3)cc2)C1 (stereo unspecified) | 4% | -1% | 4% | 16 | -5% | 1
COc1ccc(Cn2ccc3nc(C)c(C(=O)Nc4ccc(F)cc4)cc3c2=O)cc1 | -11% | -10% | -11% | · | · | 7
COc1ccc(-n2cc(CNCCc3cscn3)c(-c3ccccc3Cl)n2)cc1 | ? | · | -18% | -101* | 17% | -9
CCC1CCc2sc(C(=O)NCC(c3ccccc3OC)N3CCCC3)cc2C1 (stereo unspecified) | 5µM* | -4% | ? | ? | 19% | -19
CC[C@H](c1ccccc1)c1noc(CCN(CC)CC)n1 | · | · | · | · | 6% | ·
COC(=O)c1cccc(NC(=O)c2nsc3ccccc23)c1 | ? | 5% | -1% | · | · | 1
NC(N)=N/N=C/c1cc([N+](=O)[O-])ccc1O | 19% | -2% | -18% | -10 | -6% | -5
CC(=O)Nc1c(C(=O)Nc2cccc(C)c2)nnn1-c1ccc(C)cc1 | ? | -2% | -12% | · | -10% | 0
CC(=O)Nc1ccc(Nc2nc(C)nc3c2oc2ccccc23)cc1 | 27% | 14% | -19% | -19 | 0% | -1
CS(=O)(=O)N(CCc1ccccc1)CC(=O)Nc1ccc(OCc2ccccc2)cc1 | 11µM* | -2% | -1% | 12 | 8% | -1
CC(C)C[C@@H]1CN(CCCC[C@H]2CNC(=O)C(=O)N2CCC2CCCCC2)C(=O)C(=O)N1CCc1ccc(O)cc1 | 5% | 2% | 8% | -13 | -3% | -3
Cn1c(/C=N/n2cnnc2)nc2ccccc21 | -14% | 14µM* | -12% | 15 | -2% | 4
CN(c1nc2c(c(=O)n(C)c(=O)n2C)n1CC(=O)c1ccccc1)C1CCCCC1 | 7.9µM* | 0% | -25% | 20 | 18% | 9
C=CCNC(=S)N/N=C/c1ccc(C)c([N+](=O)[O-])c1 | ? | -2% | 7.9µM* | 8 | 18% | -1

High-throughput results: PubChem, National Center for Advancing Translational Sciences (NCATS)
